This is an account of results in PubChem BioAssay.

A number with no mark means an inactive call. For some of these results: Entries with a potency or affinity are not part of this list. Activity calls are given as the source filed them. Unless noted, how the calls were made is not given here.

For orientation: inhibition means the change of the read-out against control, counted positive when it falls.

Assay [1] can be described thus: antimalarial activity against Dd2 strain (AID 2302;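 active means growth inhibition above 50% at the single 2 µM test dose, taken to imply half-maximal potency below 2 µM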;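 further: 0% = DMSO untreated growth and 100% = chloroquine plus artemisinin killed control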). The settings on record: P. falciparum Dd2 in RBCs, LDH growth readout, 72 h; at 2 µM; hits give high values.
The nature of assay [2]: HepG2 cytotoxicity, primary screen, cytotoxicity control for P. falciparum antimalarial project, cell-based, ATP luminescence (AID 2303;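 active means inhibition above 50%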;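 further: 0% = DMSO wells and 100% = digitonin-killed cells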). The settings on record: HepG2 viability, 24-48 h, at 10 µM, hits give high values.
Assay [3] concerns the target L-lactate dehydrogenase (Plasmodium falciparum (isolate CDC / Honduras)) (UniProt Q27743). The assay can be described thus: PfLDH activity inhibition – cell lysate, 3D7 strain, counter-screen for P. falciparum growth inhibition project (AID 2304).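 Further: 0% = vehicle and 100% = reference inhibitor.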 The following applies: P. falciparum 3D7 crude extract, LDH APAD/NBT absorbance; at 2 µM; hits give high values.
Assay [4] can be described thus: inhibition of 3D7 malaria parasite growth – strain 3D7 (AID 2306).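 Further: 0% = DMSO wells and 100% = chloroquine plus artemisinin control wells.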 The following applies: P. falciparum 3D7 erythrocytic growth, LDH absorbance, 72 h; at 2 µM; hits give high values.
Assay [5] concerns the target Calcium-dependent protein kinase 1 (Plasmodium falciparum (isolate 3D7)) (UniProt P62344). The assay can be described thus: PfCDPK1 kinase inhibitors, biochemical, TCAMS library (AID 1159585; cut-off not given, nearly all actives have IC50 up to about 0.98 µM;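 further: inhibitors leave more ATP so luminescence rises with inhibition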). The settings on record: recombinant PfCDPK1, Kinase-Glo ATP depletion luminescence. Background: In Kinase-Glo more light means more ATP remaining.
Assay [6] deals with Plasmodium falciparum protein kinase 6 (PK6, PF3D7_1337100) (UniProt Q8IDW1). The assay can be described thus: PfPK6 kinase inhibitors, biochemical, TCAMS library (AID 1159586). The following applies: recombinant PfPK6, Kinase-Glo ATP depletion luminescence.
The target of assay [7] is Protein kinase 7 (PK7), Plasmodium falciparum 3D7 (PF3D7_0213400) (UniProt Q7YTF7). The assay can be described thus: inhibition of Plasmodium PK7 catalytic activity – biochemical, TCAMS antimalarial set, Kinase-Glo luminescence (AID 1159587). The settings on record: recombinant PfPK7, Kinase-Glo ATP depletion luminescence.
For assay [8], the target named is Calcium-dependent protein kinase 4 (Plasmodium falciparum (isolate 3D7)) (UniProt Q8IBS5). The assay can be described thus: PfCDPK4 kinase inhibitors, biochemical, TCAMS library (AID 1159588; cut-off not given, nearly all actives have IC50 up to about 0.91 µM). The settings on record: recombinant PfCDPK4, Kinase-Glo ATP depletion luminescence.
Chain of Calcium-dependent protein kinase 4 (Plasmodium falciparum (isolate 3D7)) (Q8IBS5 whole entry, looked up): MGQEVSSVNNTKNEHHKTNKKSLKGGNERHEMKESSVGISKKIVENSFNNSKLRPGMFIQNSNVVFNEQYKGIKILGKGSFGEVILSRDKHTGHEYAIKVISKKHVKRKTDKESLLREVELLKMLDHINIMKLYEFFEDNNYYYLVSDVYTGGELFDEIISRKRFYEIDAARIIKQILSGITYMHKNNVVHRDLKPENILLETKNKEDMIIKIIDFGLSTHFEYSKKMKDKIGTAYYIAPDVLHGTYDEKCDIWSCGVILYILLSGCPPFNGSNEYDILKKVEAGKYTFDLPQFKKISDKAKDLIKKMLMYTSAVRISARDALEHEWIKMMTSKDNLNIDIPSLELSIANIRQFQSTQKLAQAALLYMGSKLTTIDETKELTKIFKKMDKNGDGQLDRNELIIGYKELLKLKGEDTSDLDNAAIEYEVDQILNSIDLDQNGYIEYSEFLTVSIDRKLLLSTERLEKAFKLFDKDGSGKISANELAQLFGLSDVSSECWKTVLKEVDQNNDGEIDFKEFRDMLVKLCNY

Chain of Calcium-dependent protein kinase 1 (Plasmodium falciparum (isolate 3D7)) (P62344 whole entry, looked up): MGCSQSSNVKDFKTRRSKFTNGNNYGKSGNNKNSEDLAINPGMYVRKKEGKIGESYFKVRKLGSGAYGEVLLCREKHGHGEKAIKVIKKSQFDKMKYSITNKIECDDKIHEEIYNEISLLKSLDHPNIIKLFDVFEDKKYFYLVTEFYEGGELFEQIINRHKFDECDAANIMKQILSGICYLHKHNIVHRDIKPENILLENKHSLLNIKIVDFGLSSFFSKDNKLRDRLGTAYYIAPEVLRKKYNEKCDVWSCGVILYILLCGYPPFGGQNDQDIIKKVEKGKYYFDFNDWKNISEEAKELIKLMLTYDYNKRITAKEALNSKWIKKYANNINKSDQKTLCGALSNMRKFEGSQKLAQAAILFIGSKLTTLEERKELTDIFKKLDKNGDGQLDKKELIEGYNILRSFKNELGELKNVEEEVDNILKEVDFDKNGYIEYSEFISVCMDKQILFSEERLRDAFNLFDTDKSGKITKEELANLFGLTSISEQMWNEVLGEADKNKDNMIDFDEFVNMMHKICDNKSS
Chain of L-lactate dehydrogenase (Plasmodium falciparum (isolate CDC / Honduras)) (Q27743 whole entry, looked up): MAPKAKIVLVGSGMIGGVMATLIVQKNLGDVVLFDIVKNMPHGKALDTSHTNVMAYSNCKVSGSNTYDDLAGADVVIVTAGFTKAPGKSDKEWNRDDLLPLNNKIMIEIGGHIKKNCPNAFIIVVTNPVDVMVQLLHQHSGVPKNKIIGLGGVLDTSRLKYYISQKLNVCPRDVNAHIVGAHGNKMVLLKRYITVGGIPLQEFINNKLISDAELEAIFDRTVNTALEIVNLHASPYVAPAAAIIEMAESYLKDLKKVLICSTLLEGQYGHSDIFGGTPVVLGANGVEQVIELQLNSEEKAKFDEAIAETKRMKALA
Chain of Plasmodium falciparum protein kinase 6 (PK6, PF3D7_1337100) (Q8IDW1 1-305): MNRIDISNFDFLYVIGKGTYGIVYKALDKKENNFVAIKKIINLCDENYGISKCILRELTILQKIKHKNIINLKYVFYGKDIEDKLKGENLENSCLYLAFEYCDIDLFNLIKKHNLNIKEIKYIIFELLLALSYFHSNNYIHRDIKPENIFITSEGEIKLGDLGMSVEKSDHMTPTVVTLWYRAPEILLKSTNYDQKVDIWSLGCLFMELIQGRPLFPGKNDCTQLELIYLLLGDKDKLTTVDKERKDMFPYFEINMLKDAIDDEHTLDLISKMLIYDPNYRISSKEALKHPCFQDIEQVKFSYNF
Chain of Protein kinase 7 (PK7), Plasmodium falciparum 3D7 (PF3D7_0213400) (Q7YTF7 1-343): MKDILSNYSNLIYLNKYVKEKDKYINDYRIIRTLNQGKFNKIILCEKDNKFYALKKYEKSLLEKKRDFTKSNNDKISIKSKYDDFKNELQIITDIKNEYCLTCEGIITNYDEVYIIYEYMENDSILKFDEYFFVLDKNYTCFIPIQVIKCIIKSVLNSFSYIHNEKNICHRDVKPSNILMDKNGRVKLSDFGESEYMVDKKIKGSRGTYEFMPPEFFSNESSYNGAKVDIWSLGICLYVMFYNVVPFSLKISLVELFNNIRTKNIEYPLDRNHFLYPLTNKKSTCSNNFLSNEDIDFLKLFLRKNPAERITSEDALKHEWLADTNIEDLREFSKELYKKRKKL

As to `CCC1(CC)N=C(N)N=C(N)N1OCc1ccc(Cl)c(Cl)c1`, the values for the growth inhibition in assay [1] and in assay [4] were 49% and 94% (active), respectively. The inhibition in assay [2] is 49%; in assay [3], -1%. Moreover, the outcome in assay [5], in assay [6], in assay [7] and in assay [8] was inactive.

Consider `CNC(=O)c1cnc(Nc2ccc(OCC(O)CN(C)C)cc2)nc1Nc1cccc(Br)c1` (stereo not given), for which the values for the growth inhibition in assay [1] and in assay [4] were 100% (active) and 102% (active), respectively. For the same compound, the inhibition is 68% (active) in assay [2] and -5% in assay [3]. The outcome in assay [5], in assay [6], in assay [7] and in assay [8] was inactive.

For `Cc1ccccc1CN1CCCN(Cc2ccc(C(=O)Nc3ccc(Cl)cc3)cc2)CC1`, the growth inhibition in assay [1] was 15%; in assay [4], 93% (active). Further, the inhibition in assay [2] was 48%; in assay [3] it was 3%. Further, the outcome in assay [5], in assay [6], in assay [7] and in assay [8] was inactive.

`CCNc1cc(C(=O)N[C@@H](Cc2ccccc2)[C@H](O)CN[C@H]2C[C@@H]3CC[C@H]2C3)cc(N2CCCCS2(=O)=O)c1`: the results for the growth inhibition in assay [1] and in assay [4] were 73% (active) and 99% (active), respectively. Also, the inhibition in assay [2] was -4%; in assay [3], 1%. Further, the outcome in assay [5], in assay [6], in assay [7] and in assay [8] was inactive.

Regarding `CNC(=S)NN=C(C)c1ccccn1`, the growth inhibition was 99% (active) in assay [1] and 98% (active) in assay [4]. Moreover, the inhibition was 64% (active) in assay [2] and -4% in assay [3]. The outcome in assay [5], in assay [6], in assay [7] and in assay [8] was inactive.

As for `COc1ccc(NC(=O)c2ccc3cc4ccccc4cc3c2)cc1N1CCN(C)CC1`, the growth inhibition was 29% in assay [1] and 86% (active) in assay [4]. Moreover, the inhibition in assay [2] is 38%; in assay [3], 1%. In addition, the outcome in assay [5], in assay [6], in assay [7] and in assay [8] was inactive.

For `COc1ccccc1N1CCN(c2cccc3c2nc(-c2cncc(C#N)c2)n3CCNCc2ccccc2)CC1`, the values for the growth inhibition in assay [1] and in assay [4] were 81% (active) and 101% (active), respectively. For the same compound, the inhibition in assay [2] is -8%; in assay [3], 3%. The result in assay [5], in assay [6], in assay [7] and in assay [8] was inactive.

As for `CC1N=C(N)N=C(N)N1OCc1cccc2ccccc12` (stereo not given), the results for the growth inhibition in assay [1] and in assay [4] were 4% and 93% (active), respectively. In addition, the figures for the inhibition in assay [2] and in assay [3] were 66% (active) and -2%, respectively. For the same compound, the result in assay [5], in assay [6], in assay [7] and in assay [8] was inactive.

Consider `O=C(c1cccc(-c2noc(C(F)(F)F)n2)c1)N1CCN(c2nsc3ccccc23)CC1`, for which the growth inhibition in assay [1] was 81% (active); in assay [4] it was 90% (active). In addition, the inhibition in assay [2] is 18%; in assay [3] it was -2%. In addition, the outcome in assay [5], in assay [6], in assay [7] and in assay [8] was inactive.

Turning to `Cc1nc2ccc3ccc(CNc4ccc(C(=O)CC(CCC(=O)O)C(=O)O)cc4)cc3c2c(=O)[nH]1` (stereo not given), the growth inhibition was 96% (active) in assay [1] and 95% (active) in assay [4]. The inhibition in assay [2] was 51% (active); in assay [3], -1%. For the same compound, the result in assay [5], in assay [6], in assay [7] and in assay [8] was inactive.

With `CC(C(=O)OCCOCn1cnc2c(=O)[nH]c(N)nc21)N(C)C(=O)OC(C)(C)C` (stereo not given), the growth inhibition in assay [1] was -1%; in assay [4] it was 87% (active). The values for the inhibition in assay [2] and in assay [3] were 28% and 2%, respectively. In addition, the result in assay [5], in assay [6], in assay [7] and in assay [8] was inactive.

`OC(CNCc1ccccc1OCc1ccccc1)c1cc(Br)cs1` (stereo not given): the growth inhibition in assay [1] was 88% (active); in assay [4], 97% (active). The inhibition in assay [2] was 16%; in assay [3], 5%. Further, the outcome in assay [5], in assay [6], in assay [7] and in assay [8] was inactive.

For the compound `CCOC(=O)c1ccc(N(CCCN(CCCN(c2ccc(C(=O)OCC)cc2)S(=O)(=O)c2ccc(C)cc2)CCc2ccc(O)cc2)S(=O)(=O)c2ccc(C)cc2)cc1`, the growth inhibition was 74% (active) in assay [1] and 96% (active) in assay [4]. The inhibition is -11% in assay [2] and -1% in assay [3]. Moreover, the outcome in assay [5], in assay [6], in assay [7] and in assay [8] was inactive.

As to `CCOc1ccc(C2CCN(CCCCNC(=O)c3ccc(NC(=O)c4ccc(Cl)cc4)cc3)CC2)c(Cl)c1`, the growth inhibition is 96% (active) in assay [1] and 101% (active) in assay [4]. Moreover, the inhibition in assay [2] was 32%; in assay [3] it was -2%. The outcome in assay [5], in assay [6], in assay [7] and in assay [8] was inactive.

`Cc1ccc2cc(NC(=O)CCCCCCCON3C(N)=NC(N)=NC34CCCCC4)ccc2n1`: the growth inhibition in assay [1] is 86% (active); in assay [4], 98% (active). Moreover, the results for the inhibition in assay [2] and in assay [3] were 6% and 3%, respectively. Moreover, the result in assay [5], in assay [6], in assay [7] and in assay [8] was inactive.

With `Fc1ccc2nc(-c3cccc(-c4ccc(CN5CCN(c6cnccn6)CC5)cc4)c3)[nH]c2c1`, the figures for the growth inhibition in assay [1] and in assay [4] were 31% and 96% (active), respectively. The inhibition in assay [2] was 19%; in assay [3] it was -4%. Further, the result in assay [5], in assay [6], in assay [7] and in assay [8] was inactive.

For `CCNC(=O)Nc1cccc(-c2cccc(-c3nc4c(C)cccc4[nH]3)c2)c1`, the values for the growth inhibition in assay [1] and in assay [4] were 31% and 85% (active), respectively. The results for the inhibition in assay [2] and in assay [3] were 7% and 4%, respectively. Moreover, the outcome in assay [5], in assay [6], in assay [7] and in assay [8] was inactive.

Regarding `Cc1cccc(S(=O)(=O)Nc2cccc(CCN3CCC(N4CCCCC4)CC3)c2)c1`, the growth inhibition in assay [1] was 13%; in assay [4], 87% (active). Moreover, the figures for the inhibition in assay [2] and in assay [3] were 15% and -2%, respectively. Further, the result in assay [5], in assay [6], in assay [7] and in assay [8] was inactive.

On to `Cc1cc(C)c(C(=O)Nc2ccc3nc(C)cc(N)c3c2)c(C)c1`, for which the growth inhibition in assay [1] was 14%; in assay [4], 84% (active). Moreover, the inhibition in assay [2] was 12%; in assay [3], 4%. Moreover, the outcome in assay [5], in assay [6], in assay [7] and in assay [8] was inactive.

As to `O=C(/C=C/c1ccc(Cl)c(Cl)c1)N1CCC(C(O)CN2CCC(c3c[nH]c4ccccc34)CC2)CC1` (stereo not given), the growth inhibition is 46% in assay [1] and 99% (active) in assay [4]. In addition, the inhibition in assay [2] was 14%; in assay [3], -4%. Also, the result in assay [5], in assay [6], in assay [7] and in assay [8] was inactive.
